37 compounds from PubChem BioAssay (NCI) can be followed below.

Structures are written as SMILES. About 83,000 compounds went through this panel and 20% of them were active in at least one assay; those are over-represented in the sample as a whole.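 Negative percent growth values reflect cell death: -40 means 40% of the cells present at the start died, and -100 means all died.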 Unmarked numbers belong to inactive results. The source made the active and inactive calls. The calls were made as follows: active = growth percent below 10; inactive = the rest.

For one assay, the system named is TK-10 renal. As to the kind of experiment: NCI-60 one-dose screen, 48 h (100 = growth as untreated, 0 = no growth, -100 = all killed). The following applies: 1 µM.
As to `CC/C(=C(/c1ccc(O)cc1)c1ccc(OCCN(C)C(=O)COCCOCCNC(=O)c2ccc3c(c2)CN([C@@H]2CCC(=O)NC2=O)C3=O)cc1)c1ccccc1`, the growth was 99.1%.

With `CC/C(=C(/c1ccc(O)cc1)c1ccc(OCCN(C)C(=O)CCOCCNC(=O)Cc2ccc3c(c2)CN([C@@H]2CCC(=O)NC2=O)C3=O)cc1)c1ccccc1`, the growth is 94%.

Turning to `CC/C(=C(/c1ccc(O)cc1)c1ccc(OCCN(C)C(=O)COCCOCCNC(=O)Cc2ccc3c(c2)CN([C@@H]2CCC(=O)NC2=O)C3=O)cc1)c1ccccc1`, the growth is 101%.

Turning to `CC/C(=C(\c1ccc(O)cc1)c1ccc(OCCNC)cc1)c1ccccc1`, the growth is 91.2%.

In the case of `CC/C(=C(\c1ccc(O)cc1)c1ccc(OCCN(C)C(=O)CCOCCNC(=O)c2ccc3c(c2)CN([C@@H]2CCC(=O)NC2=O)C3=O)cc1)c1ccccc1`, the growth was 99%.

In the case of `CC/C(=C(\c1ccc(O)cc1)c1ccc(OCCN(C)C(=O)COCCNC(=O)Cc2ccc3c(c2)CN([C@@H]2CCC(=O)NC2=O)C3=O)cc1)c1ccccc1`, the growth was 105%.

Staying with this assay, now noted: 10 µM.
With `CC/C(=C(/c1ccc(O)cc1)c1ccc(OCCN(C)C(=O)COCCOCCNC(=O)c2ccc3c(c2)CN([C@@H]2CCC(=O)NC2=O)C3=O)cc1)c1ccccc1`, the growth was 91.2%.

As to `CC/C(=C(/c1ccc(O)cc1)c1ccc(OCCN(C)C(=O)CCOCCNC(=O)Cc2ccc3c(c2)CN([C@@H]2CCC(=O)NC2=O)C3=O)cc1)c1ccccc1`, the growth was 93.5%.

In the case of `CC/C(=C(/c1ccc(O)cc1)c1ccc(OCCN(C)C(=O)COCCOCCNC(=O)Cc2ccc3c(c2)CN([C@@H]2CCC(=O)NC2=O)C3=O)cc1)c1ccccc1`, the growth was 89.2%.

For `CC/C(=C(\c1ccc(O)cc1)c1ccc(OCCNC)cc1)c1ccccc1`, the growth is 94.5%.

In the case of `CC/C(=C(\c1ccc(O)cc1)c1ccc(OCCN(C)C(=O)CCOCCNC(=O)c2ccc3c(c2)CN([C@@H]2CCC(=O)NC2=O)C3=O)cc1)c1ccccc1`, the growth was 88.5%.

Turning to `CC/C(=C(\c1ccc(O)cc1)c1ccc(OCCN(C)C(=O)COCCNC(=O)Cc2ccc3c(c2)CN([C@@H]2CCC(=O)NC2=O)C3=O)cc1)c1ccccc1`, the growth is 84.2%.

Still in this assay, the particulars now being: 10 µM unless noted.
Turning to `O=C(Nc1ccc(S(=O)(=O)N2CCCCC2)cc1)C(Cl)Cl`, the growth was 103%.

Take `O=C(c1ccc(Cl)cc1)C1[C@H](c2ccccc2Cl)[C@@H](c2ccccc2)NC12C(=O)Nc1ccccc12` (stereo partly drawn): the growth is 12.1%.

`O=C(c1ccc(O)cc1)C1[C@H](c2ccc(Cl)cc2)[C@@H](c2ccccc2)NC12C(=O)Nc1ccccc12` (stereo partly drawn): the growth was 11.8%.

In the case of `Cc1ccc2nc(SCc3ccccc3F)n(-c3ccccc3)c(=O)c2c1`, the growth is 90.2%.

Regarding `CCCCNc1ccc2c3c(cccc13)C(=O)N(NCC(O)COc1ccc3c(C)cc(=O)oc3c1)C2=O` (stereo not drawn), the growth was 153%.

In the case of `c1n[nH]cc1-c1nc2ccc3[nH]ncc3c2c2c1CC1(CC2)COC1`, the growth is 49.2%.

For `CCN1CCN(Cc2ccc(C(=O)Nc3cccc(Nc4ccc5c(OC)cccc5n4)c3)cc2C(F)(F)F)CC1`, the growth was -86.2% (active).

For the compound `O=C(NN1C(=O)/C(=C/C=C/c2ccc([N+](=O)[O-])o2)SC1=S)c1ccc([N+](=O)[O-])cc1`, the growth is -98% (active).

For `C=CCn1c(O)c(N=Nc2nc(-c3cc4ccccc4oc3=O)cs2)c2ccccc21`, the growth was 90.9%.

With `CCCCCCCCCCCCCCCCCC(=O)Nc1ccc(OC)cc1`, the growth was 99.8%.

As for `Cn1cc(-c2cc(N)n3nc(-c4c[nH]c5ccc(Cl)cc45)cc3n2)c2cc(Br)cnc21`, the growth was -53.1% (active).

In the case of `COC(=O)c1ccc(-c2c(-c3ccccc3)c(F)c3oc(C(=O)OC)c(N)c3c2-c2ccccc2)cc1`, the growth was 114%.

As to `COc1ccc(-c2nc3ccccc3n2CC(=O)N=Nc2c(O)[nH]c3ccc(Br)cc23)cc1`, the growth is 94.8%.

In the case of `O=C(N/N=C/c1c[nH]c2ccccc12)Nc1ccccc1Cl`, the growth is 34.2%.

On to `COc1ccc(CCC2NCCc3c(Br)c4c(c(OC)c32)OCO4)cc1` (stereo not drawn), for which the growth is 44%.

On to `CN(C)c1nc(NCCNS(=O)(=O)c2ccc(C(=O)/C=C/c3ccc(Cl)cc3)cc2)nc(N2CCOCC2)n1`, for which the growth is 62.5%.

Consider `COc1ccccc1NC(=O)N/N=C/c1c[nH]c2ccccc12`, for which the growth was 33.2%.

On to `O=C1/C(=C/c2cnc(-c3ccccc3)s2)SC(=S)N1Cc1ccc2c(c1)OCO2`, for which the growth is 78.4%.

On to `N#CC1=C(c2cccs2)Nc2c(c(-c3ccccc3)nn2-c2ccccc2)C12C(=O)Nc1ccccc12` (stereo not drawn), for which the growth was 18.1%.

Regarding `COc1ccc2[nH]c(=O)cc(-n3ncc(C(=O)/C=C/c4cc(OC)c(OC)c(OC)c4)c3C)c2c1`, the growth was 40.9%.

Take `C[C@H](NC(=O)c1ccc2c(-c3ccc(C(F)(F)F)cc3)cccc2c1)c1ccccn1`: the growth was 42.6%.

On to `Cn1cc(Nc2ncnc(-c3ccc(N4CCCC4)c(C#N)c3)n2)cn1`, for which the growth was 66.2%.

Regarding `CCCCCCCCc1cccc(CC(=O)Nc2ccc(C)cc2C(=O)O)c1`, the growth is 63.1% [25 µM].

With `O=C1CCC(N2C(=O)c3cccc(NCCCCCC(=O)N4CCN(c5ccc6nc7c(nc6c5C(F)(F)F)C(=O)c5ncccc5C7=O)CC4)c3C2=O)C(=O)N1` (stereo not drawn), the growth was -9.44% (active).

On to `CN1C(=O)/C(=C\C(=O)c2cc3ccccc3oc2=O)c2ccccc21`, for which the growth is 98%.

As to `Cc1ccc2nc(NC(=O)Nc3cccc(Cl)c3)sc2c1`, the growth was 114%.

With `O=C1Nc2ccccc2/C1=C\c1ccc(OCC(=O)c2ccc(Br)cc2)cc1`, the growth was 94.9%.

For `COc1ccc2[nH]cc(-c3cc(N)n4nc(-c5c[nH]c6ccccc56)cc4n3)c2c1`, the growth is -1.71% (active).

Consider `Cn1cc(-c2cc(N)n3nc(-c4c[nH]c5ccc(Cl)cc45)cc3n2)c2cccnc21`, for which the growth is -85.9% (active).

For the compound `Cc1ccc(-c2cc(C(=O)N=Nc3c(O)[nH]c4ccc(F)cc34)c3ccccc3n2)cc1`, the growth is 106%.

In the case of `O=C(NN1C(=O)/C(=C/C=C/c2ccc([N+](=O)[O-])o2)SC1=S)c1ccncc1`, the growth was -91% (active).
